About 83,000 compounds went through this panel and 20% of them were active in at least one assay; those are over-represented in the sample as a whole.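 Method: cells in 96-well plates; compound added at one concentration; 48 h incubation; percent growth measured; values under 10 scored active.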 A number with no mark means an inactive call. Activity calls are given as the source filed them.
Tested on: SK-MEL-2 melanoma
Assay: NCI-60 one-dose screen, 48 h (100 = growth as untreated, 0 = no growth, -100 = all killed)
Details: 10 µM unless noted
Description: Growth inhibition of the SK-MEL-2 human tumor cell line is measured as a screen for anti-cancer activity. Cells are grown in 96 well plates and exposed to the test compound for 48 hours. Compounds are tested at a single concentration, which is 10^-5 M for most compounds. The reported endpoint is percent growth (GI% or GIPRCNT), where numbers from 0 - 100% represent growth inhibition, and numbers from -100% - 0 represent cell death. For example, a value of 40 represents 60% growth inhibition. A value of 0 means no net growth occurred over the course of the experiment. A value of -40 indicates 40% of cells at the beginning of the experiment died by the end of the experiment. A value of -100 means all cells are dead at the end of the experiment.
NCI-60 Human Tumor Cell Lines Screen was performed using the standard one-dose NCI protocol, which is described in more detail at https://dtp.cancer.gov/discovery_development/nci-60/default.htm.
Compounds with GIPRCNT values below 10 were considered active. Activity score was based on GIPRCNT using the following formula: […]
Score is 0 for GIPRCNT values of 100 or above, 50 for GIPRCNT values of 0, and 100 for GIPRCNT values of -100.

| Structure (SMILES) | growth |
| --- | --- |
| COc1ccc(C(=O)NC(=O)Nc2ccc3c(c2)NC(=O)/C3=C\c2[nH]c(C)c(CCC(=O)O)c2C)c(F)c1 | -0.585% (active) |
| COc1ccc(/C(=C/c2cc(OC)c(OC)c(OC)c2)[N+](=O)[O-])cc1 | -13.2% (active) |
| Cc1cccc[n+]1CCC[n+]1ccccc1C | 100% |
| COc1ccc2c(c1)OC(N)=C(C#N)C2c1ccc(F)cc1 (stereo not given) | 18.5% |
| C=C1C(=O)O[C@H]2[C@H]1CC/C(COC(=O)c1ccc(Cl)nc1)=C\CC[C@@]1(C)O[C@@H]21 | 40.4% |
| CCCCOc1c(N)cc(Cl)cc1C(=O)OCCN(CC)CC | 90.9% |
| COc1cc(/C=C\c2cc(/C=C\c3ccc(O)c(OC)c3)n(C(=O)CNc3ccccc3OC)n2)ccc1O | 61.2% |
| COc1ccc2c(c1)OC(N)=C(C#N)C2c1ccc(F)c(F)c1 (stereo not given) | 32.9% |
| S=C=NP1(N=C=S)=NP(N=C=S)(N=C=S)=NP(N=C=S)(N=C=S)=NP(N=C=S)(N=C=S)=N1 (stereo not given) | 95.8% |
| COc1ccc(-n2c(-c3ccc(NC(=O)CCCl)cc3)nnc2-c2cc(OC)c(OC)c(OC)c2)cc1 | 48.3% |
| COc1cc2ncn3c(=O)c4c5c(sc4nc3c2cc1OC)CCCCC5 | 113% |
| Cc1cccc(NC(=O)CCc2ccc(N3C(N)=NC(N)=NC3(C)C)cc2)c1 | 59.9% |
| COc1ccccc1C(OC(C)=O)OC(C)=O | 90.7% |
| CC(C)(C)C(=O)Nc1nc2c(s1)CCc1ccn(S(=O)(=O)c3ccccc3)c1-2 | 81.8% |
| O=C(Nc1cccc([N+](=O)[O-])c1)c1ccc2ccccc2c1O | 44.1% |
| CCN(CC)C(=O)C1CCN(C(=O)c2ccccc2)CC1 | 98.3% |
| COc1ccc(-c2nn(-c3ccc(NC(=O)Nc4ccc(Cl)c(Cl)c4)cc3)cc2-c2ccncc2)cc1Cl | -35.5% (active) |
| Fc1ccc(Nc2ncnc3ccc(-c4cn[nH]c4)cc23)cc1Cl | 45.3% |
| O=C(Nc1ccc(-n2ccc3c(NC(=O)c4ccccc4)ncnc32)cc1)Nc1ccc(Cl)c(C(F)(F)F)c1 | -22.3% (active) |
| Cc1ccc(=O)n(-c2ccc(Br)cc2F)c1 | 116% |

| Structure (SMILES) | growth |
| --- | --- |
| C=CC(=O)NC(=O)Nc1ccccc1Cl | 86% |
| CCOc1ccc(Cc2nccc3cc(OCC)c(OCC)cc23)cc1OCC | 80.4% |
| Cn1c2ccccc2c2ssc(=S)c21 | 92.8% |
| CC/C(=C(\CC)c1ccc(OCCN(CC)CC)cc1)c1ccc(OCCN(CC)CC)cc1 | -8.16% (active) |
| Cc1ccc2[nH]c3nc4cccnc4c(C)c3c2c1 | 119% |
| Cc1cc(Nc2ccc(Cl)c(Cl)c2)nc(N)n1 | 102% |
| Nc1ncnc2c1c(-c1ccc(Oc3ccccc3)cc1)nn2C[C@@H]1SSC[C@H]1O | -14.4% (active) |
| Cc1cn([C@]2(CF)O[C@H](CO)C2C)c(=O)[nH]c1=O (stereo not given in full) | 98.3% |
| CCN(CC)CCNC(=O)c1c(C)[nH]c(/C=C2\C(=O)Nc3cc(NC(=O)NC(=O)c4ccc(OC)cc4F)ccc32)c1C | 128% |
| CCC1CN2C(=N1)c1ccccc1-c1cc(Cl)ccc12 (stereo not given) | -14.9% (active) |
| O=C(Nc1ccc(-n2cc(-c3ccncc3)c(-c3ccc(O)c(Cl)c3)n2)cc1)Nc1ccc(Cl)c(C(F)(F)F)c1 | -42.2% (active) |
| CCOC(=O)C1=C(N)Oc2cc(OC)ccc2C1c1ccc(F)c(F)c1 (stereo not given) | 11.8% |
| COc1ccc(-c2nn(-c3ccc(NC(=O)Nc4cc(C(F)(F)F)cc(C(F)(F)F)c4)cc3)cc2-c2ccncc2)cc1Cl | -38.3% (active) |
| O=C(COc1ccc(Cl)cc1Cl)N1N=C(c2ccc(Cl)cc2Cl)CC1(O)c1cc(F)c(Cl)cc1Cl (stereo not given) | 95.3% |
| COc1ccc2c(-c3ccc(F)cc3)c(C#N)c(=NC(C)=O)oc2c1 | 26.5% |
| CCn1c(SCC(=O)c2ccc(Br)cc2)nnc1-c1cc2c([nH]c3ccccc32)c(-c2cccc(O)c2)n1 | 69.9% |
| O=C(CSc1nnc(-c2ccccc2)o1)Nc1ccc(C(=O)/C=C/c2ccccc2)cc1 | 99.2% |
| CCC1S/C(=N\N=C(/C)c2cc3ccccc3o2)N(c2ccccc2)C1=O (stereo not given) | 99.6% |
| CC(C(C(=O)N1CCCCC1)N1CCCCC1)N1CCCCC1 (stereo not given) | 111% |
| N#Cc1c2c(c(N)[nH]c1=O)C(=O)NC2(O)c1ccccc1 (stereo not given) | 97.9% |
